Results published in ChEMBL document CHEMBL3433997, “St. Jude Leishmania screening dataset” (2016).

Experiments:
Type in all cases: functional
[1] = target: Solute carrier family 2, facilitated glucose transporter member 1 (Homo sapiens) (UniProt P11166); test: ST_JUDE_LEISH: Cytotoxicity at 2uM final concentration against transgenic Leishmania Mexicana promastigotes LmGLUT1 that are glucose transport deficient and complemented with the human glucose transporter GLUT1. Activity is measured by DNA content using SYBR green in vitro
[2] = target: Hexose transporter 1 (Plasmodium falciparum) (UniProt O97467); test: ST_JUDE_LEISH: Cytotoxicity at 2uM final concentration against transgenic Leishmania Mexicana promastigotes LmPfHT that are glucose transport deficient and complemented with the Plasmodium falciparum hexose transporter. Activity is measured by DNA content using SYBR green in vitro
[3] = target: Glucose transporter (Leishmania mexicana) (UniProt O61059); test: ST_JUDE_LEISH: Cytotoxicity at 2uM final concentration against transgenic Leishmania Mexicana promastigotes LmGT2 that are glucose transport deficient and complemented with the L. Mexicana glucose transporter 2. Activity is measured by DNA content using SYBR green in vitro

Sequence of Solute carrier family 2, facilitated glucose transporter member 1 (Homo sapiens) (P11166 whole entry): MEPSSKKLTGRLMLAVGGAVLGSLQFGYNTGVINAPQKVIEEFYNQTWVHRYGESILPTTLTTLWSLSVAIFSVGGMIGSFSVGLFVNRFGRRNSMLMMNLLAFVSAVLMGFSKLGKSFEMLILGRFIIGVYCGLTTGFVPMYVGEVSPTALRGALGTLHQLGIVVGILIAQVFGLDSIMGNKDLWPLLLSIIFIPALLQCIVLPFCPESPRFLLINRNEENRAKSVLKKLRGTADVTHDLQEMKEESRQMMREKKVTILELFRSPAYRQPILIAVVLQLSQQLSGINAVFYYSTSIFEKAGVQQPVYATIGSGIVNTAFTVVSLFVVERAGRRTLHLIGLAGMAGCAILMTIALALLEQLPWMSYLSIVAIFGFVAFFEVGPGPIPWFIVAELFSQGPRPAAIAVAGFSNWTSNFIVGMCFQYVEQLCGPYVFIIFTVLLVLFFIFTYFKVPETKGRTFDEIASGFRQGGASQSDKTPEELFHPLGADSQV

SMILES | inhibition [1] [%] | inhibition [2] [%] | inhibition [3] [%]
COc1ccc(NC(=O)CCNc2cc(C)nc(NCCOc3ccccc3)n2)cc1 | 2.22 | 2.64 | 1.92
COc1ccc(F)cc1-c1ccc(C(=O)N2CCCN(c3ccc(C(F)(F)F)cn3)CC2)cc1 | 2.4 | 1.75 | 4.03
CC(=O)Nc1ccc(OCCN(Cc2ccccc2C(F)(F)F)c2ccc(C#N)c(C(F)(F)F)c2)c(Cl)c1 | 2.42 | 2.13 | 2.83
CCCc1ccc(NC(=O)c2cccc(CN3CCCN(Cc4cccc(C#N)c4)CC3)c2)cc1 | 3.6 | -0.3 | 1.95
CC(C)CNC(=O)CN1C(=O)C(c2ccccc2)(c2ccccc2)N=C1N | 4.76 | 4.66 | 2.29
CC(C)(C)c1ccc(CN2CCCCC(NC(=O)c3cc(-c4cccc(F)c4)cs3)C2)cc1 (stereo not drawn) | -2.41 | -3.63 | -0.11
O=C(/C=C/c1ccsc1)N1CCC(CCN2CCC(c3c[nH]c4ccccc34)CC2)CC1 | 2.34 | 3.57 | 6.24
COc1cccc2cc(C(=O)N[C@@H](CC(C)C)C(=O)N[C@H](C=NN3CCOC3=O)CC(C)C)oc12 | 2.15 | 4.14 | 1.9
CN1CCc2ccc(NC(=O)Nc3cccc(C(=O)c4ccccc4)c3)cc2C1 | 3.19 | 2.01 | 1.86
COc1cccc(CNc2noc(-c3c(-c4ccccc4)noc3C)n2)c1OC | 3.64 | 3.83 | 2.76
O=C(/C=C/c1ccc(Cl)c(Cl)c1)NCCCCCN1CCCN(C(=O)Nc2cc(F)cc(F)c2)CC1 | 9.22 | 8.04 | 8.86
CCCc1ccc(NC(=O)c2ccc(CN3CCCN(Cc4ccc(OC)cc4)CC3)cc2)cc1 | -1.19 | -0.55 | -0.74
CCCN(c1ccc(C(F)(F)F)cc1[N+](=O)[O-])S(=O)(=O)C(c1ccccc1)c1ccc(C(F)(F)F)cc1[N+](=O)[O-] (stereo not drawn) | -0.48 | 6.88 | -1.01
Cc1ccc(Nc2nc(C)cc(NC3CCN(C)CC3)n2)cc1 | 1.14 | 3.12 | 5.43
COc1ccc2nccc(N3CCC(SCCNS(=O)(=O)c4ccc5c(c4)OCCO5)C3)c2n1 (stereo not drawn) | 5.04 | 3.57 | -0.04
Cc1cccc(-c2nc(Nc3ccncc3)c3cc(N(C)C)ccc3n2)n1 | 0.37 | -1.05 | -3.66
COc1cc2nc(Nc3ccc(Oc4ccccc4)cc3)nc(Nc3ccc(Oc4ccccc4)cc3)c2cc1OC | 6.52 | 3.92 | 6.04
O=C(NCCCCN1CCC(c2ccc3c(c2OCCOCCO)CCCC3)CC1)c1ccc(-c2ccc(C(F)(F)F)cc2)cc1 | 0.77 | 2.47 | 0.76

SMILES | inhibition [1] [%] | inhibition [2] [%] | inhibition [3] [%]
CCCCCCN1CCCN(Cc2ccc(C(=O)Nc3cccc(CC)c3)cc2)CC1 | 4.76 | 3.36 | 8.83
Cc1ccc(C)c(NC(=O)NCCNc2ccnc(Nc3ccc(F)cc3)n2)c1 | 17 | 13.1 | 6.47
c1cncc(CN2CCN(Cc3ccc(-c4ccc(-c5nc6ccccc6[nH]5)s4)cc3)CC2)c1 | 12.2 | 7.69 | 1.44
CO/C(=C\C=C\c1cc2cc(Cl)c(Cl)cc2[nH]1)C(=O)NCCCN1CCN(c2cccc(OC)c2)CC1 | 8.59 | 8.04 | 9.1
CCOc1cc(C)c(C2CCN(CCCCNC(=O)c3ccc(NC(=O)c4ccc(Cl)cc4)cc3)CC2)cc1C | -0.49 | -0.72 | -0.67
O=C(Nc1ccc(C(F)(F)F)cc1)c1cccc(S(=O)(=O)NCC2CCCN(CC3CCCCC3)C2)c1 (stereo not drawn) | 5.71 | 2.62 | 0.02
CN1CCc2cc(O)c(NS(=O)(=O)c3ccc(-c4ccc(Cl)cc4)cc3)cc2CC1 | 12.4 | 9.38 | 9.99
CCc1c(C(=O)NC2CCC(N3CCC(c4ccccc4C)CC3)CC2)[nH]c2ccc(Br)cc12 (stereo not drawn) | 5.69 | 5.55 | 3.97
OC1(C(F)(F)F)CC(c2ccccc2)=NN1c1nncc(-c2ccccc2)n1 (stereo not drawn) | 0.8 | 0.53 | 1.18
Cc1ccc2ccncc2c1N | 7.9 | 3.24 | 6.36
O=C(/C=C/c1ccc(Cl)c(Cl)c1)NCCCCCN1CCCC(CNC(=O)Nc2ccc(Oc3ccccc3)cc2)C1 (stereo not drawn) | -0.78 | 0.69 | 0.61
O=C(Nc1ccc(F)c(Cl)c1)NC1CCN(c2ccnc3cc(Cl)ccc23)C1 (stereo not drawn) | 6.4 | 6.38 | 8.81
COc1ccc(-c2cnc3[nH]cc(-c4ccncc4)c3c2)cc1OC | 68.3 | 72.8 | 65.3
CC(C(=O)N1CCCC1)N1CCN(C(c2ccccc2)c2ccccc2)CC1 (stereo not drawn) | 2 | 2.36 | 2.74
CN(C)c1cc(NN=Cc2cc(Cl)ccc2O)nc(N(C)C)n1 | 4.76 | 4.94 | 2.54
O=C(/C=C/c1ccc(Cl)c(Cl)c1)NCCCCCN1CCC(c2c[nH]c3ccccc23)CC1 | 1.33 | 4.32 | 3.63
C[C@H](NC(=O)c1c(CN2CCC(NC(=O)CC(C)(C)C)CC2)c(-c2cccs2)nc2ccccc12)C1CCCCC1 | 2.07 | 1.16 | 0.4
O=C(CCC1CCCCC1=O)c1ccccc1 (stereo not drawn) | 3.73 | 2.15 | 1.52
